Compounds with a hit are over-represented: about 28% of the library has one in this group of screens.
Mac1 fbg inh: blocks human CD11b/CD18 adhesion to fibrinogen; P05107+P11215; K562 CD11b/CD18 adhesion to fibrinogen, ATPlite luminescence; Mn2+ added to activate the integrin; inhibition, % at 10 µM; actives 0.54% (n = 93,000);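 active = primary inhibition of 50% or more at 10 µM, then 40% or more on retest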
Mac1 fbg enh: increases human CD11b/CD18 adhesion to fibrinogen; activation, % at 10 µM; actives 0.07% (n = 93,000); K562 CD11b/CD18 adhesion to fibrinogen, ATPlite luminescence; AID 1499; P05107+P11215;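 active = 10 µM primary screen giving 50% or more activity, confirmed by 40% or more on retest at that dose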
CYP2C9 inh: blocks human cytochrome P450 2C9; AID 777; inhibition, % at 5 µM; CYP2C9 Supersomes, luciferin-H conversion, luminescence; P11712; actives 20% (n = 96,000);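 active = blocking of liver enzyme CYP2C9 beyond about 50% at 5 µM, limit read from the data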
CYP2C9 act: activators of human CYP2C9. P11712. recombinant CYP2C9, luciferin-H conversion, luminescence; active compounds read high; factor 1 = untreated enzyme, 0 = blocked. activation factor at 5 µM. actives 1.4% (n = 96,000). AID 1024;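 active = activation factor of 2 or more for CYP2C9 at a 5 µM dose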
CYP2C19 inhib: inhibitors of human CYP2C19. P33261. AID 778. CYP2C19 Supersomes, luciferin-H EGE luminescence, 30 min. actives 21% (n = 96,000). inhibition, % at 5 µM;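 active = CYP2C19 inhibition above a set limit at 5 µM in the primary screen, cut at about 50% in these data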
Target sequence (P33261 whole entry, looked up): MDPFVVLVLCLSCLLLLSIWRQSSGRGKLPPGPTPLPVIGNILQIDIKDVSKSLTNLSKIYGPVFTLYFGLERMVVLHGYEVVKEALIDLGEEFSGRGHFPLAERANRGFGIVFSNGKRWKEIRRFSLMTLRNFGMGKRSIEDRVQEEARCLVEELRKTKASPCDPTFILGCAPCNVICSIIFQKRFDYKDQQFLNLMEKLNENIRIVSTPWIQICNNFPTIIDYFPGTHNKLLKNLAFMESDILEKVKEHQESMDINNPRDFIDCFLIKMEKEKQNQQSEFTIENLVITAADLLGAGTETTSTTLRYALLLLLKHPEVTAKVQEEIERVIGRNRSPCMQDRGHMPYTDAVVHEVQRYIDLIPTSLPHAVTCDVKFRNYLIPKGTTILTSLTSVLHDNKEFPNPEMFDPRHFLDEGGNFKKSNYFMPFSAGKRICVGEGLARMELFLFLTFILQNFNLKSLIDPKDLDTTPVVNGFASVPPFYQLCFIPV
CYP2C19 activ: increases human CYP2C19 enzyme activity; P33261; recombinant CYP2C19, luciferin-H EGE luminescence; active compounds read high; 0 = fully inhibited enzyme, 1 = untreated enzyme; activation factor at 5 µM; 96,000 tested, under 10 active;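 active = activation factor of at least 2 at 5 µM in the primary screen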
Large screens that a line does not name were inactive.

CCC(C(=O)NCc1ccc(F)cc1)N(Cc1ccco1)C(=O)c1snc(C(N)=O)c1N (stereo not drawn)	CYP2C9 inh 50, CYP2C19 inhib 58
N#Cc1ccc(-c2nnnn2-c2ccc3c(c2)OCO3)cc1	CYP2C19 inhib 60.6
COc1cccc2cc(C(=O)N3CCc4ccccc43)c(=O)oc12	CYP2C19 inhib 68
COc1ccc(C(=O)N[C@H](C(=O)OCC(=O)NC(=O)c2cccn2C)C(C)C)cc1	none (no result: CYP2C9 inh, CYP2C9 act, CYP2C19 inhib, CYP2C19 activ)
COc1ccc(C(=O)NCC(=O)OCc2cccc(Br)c2)cc1	CYP2C19 inhib 55 (no result: Mac1 fbg inh, Mac1 fbg enh)
CCn1c(C)nc2cc(S(=O)(=O)C(F)(F)C(F)C(F)(F)F)ccc21 (stereo not drawn)	none
O=C(Nc1ccccc1Sc1ccccc1)C1CCCO1 (stereo not drawn)	CYP2C19 inhib 69
O=C(CSc1ncnc2c1oc1ccccc12)Nc1cccc(F)c1	CYP2C9 inh 76.1, CYP2C19 inhib 60.5
Cc1[nH]nc2c1C(C1CC=CCC1)C(C#N)=C(N)O2 (stereo not drawn)	none
Cc1ccc(Nc2cnn(C34CC5CC(CC(CC(=O)O)(C5)C3)C4)c(=O)c2Cl)cc1	none
Cn1cnnc1SCC(=O)Nc1sc2c(c1C(N)=O)CCC2	none (no result: Mac1 fbg inh, Mac1 fbg enh)
N#CCC(=O)N/N=C1\CCCCC1C1CCCCC1 (stereo not drawn)	none (no result: CYP2C9 inh, CYP2C9 act, CYP2C19 inhib, CYP2C19 activ)
CCOC(=O)N1CCN(S(=O)(=O)c2c(C)cc(C)cc2C)CC1	CYP2C9 inh 50.3
COc1ccc(Cl)cc1N1C(=O)C2CCCN2C1c1cccc(F)c1 (stereo not drawn)	CYP2C19 inhib 53.6
Cc1ccccc1-c1nc2ccccc2c(=O)n1C1CCS(=O)(=O)C1 (stereo not drawn)	CYP2C19 inhib 88
CC1=CC(C)(C)N2C(=O)C3(C(C#N)=C(N)OC4=C3C(=O)CC(C)(C)C4)c3c(C)c(C)cc1c32 (stereo not drawn)	none
COC(=O)C1=C(C)C(c2ccc(OC)cc2)NC(=S)N1 (stereo not drawn)	none (no result: Mac1 fbg inh, Mac1 fbg enh)
CCn1nc(C)c(/C=C2\CCCC3=C2OC(N)=C(C#N)C3c2c(C)nn(CC)c2C)c1C (stereo not drawn)	none
O=C(c1cnn2c(C(F)(F)F)cc(-c3ccco3)nc12)N1CCc2ccccc2C1	CYP2C9 inh 76.3, CYP2C19 inhib 59.3 (no result: Mac1 fbg inh, Mac1 fbg enh)
CNc1ncc(C(=O)c2ccc(Cl)cc2)s1	CYP2C19 inhib 65 (no result: Mac1 fbg inh, Mac1 fbg enh)
CCC(C)(c1ccc(C(=O)OC)s1)c1ccc(C(=O)OC)s1	CYP2C9 inh 98, CYP2C19 inhib 98
O=C(Cc1n[nH]c(=O)c2ccccc12)OCC(=O)c1ccc2c(c1)OCCO2	CYP2C9 inh 65.5
CCOC(=O)C1=C(CSCC(=O)OC)NC(=O)NC1c1cc(C)ccc1C (stereo not drawn)	none
Cc1ccccc1NS(=O)(=O)c1ccc(N2CCCC2=O)cc1	none
COc1ccc(C2(CNC(=O)/C=C/c3ccco3)CCCC2)cc1OC	CYP2C9 inh 53 (no result: Mac1 fbg inh, Mac1 fbg enh)
CC(C)COc1ccc(/C(O)=C2/C(=O)C(=O)N(CCN(C)C)C2c2ccncc2)cc1 (stereo not drawn)	none
CCOC(=O)c1cnc2sc3c(n2c1=O)CCCC3	none
O=C1CNC(=O)/C1=C/c1ccc(O)cc1	none (no result: Mac1 fbg inh, Mac1 fbg enh)
CCOc1nc(Nc2ccc(OC)c(Cl)c2)nc(OCC)n1	none
C=CCNC(=O)c1ccccc1NC(=O)c1cccc2ccccc12	none
O=C(c1cc(-c2ccncc2)nc2ccc(Br)cc12)N1CCN(c2ccccn2)CC1	CYP2C9 inh 98, CYP2C19 inhib 79
COn1c(SCC(=O)N(C)C)nc2ccccc2c1=O	none
Cc1noc(/C=C/N(C)C)c1S(=O)(=O)N1CCCC(C(=O)NCc2ccc(F)cc2)C1 (stereo not drawn)	CYP2C9 inh 73
CNC(=O)C1C2C=CC3(O2)C1C(=O)N(C1CC1)C3C(=O)NCc1ccc(OC)cc1 (stereo not drawn)	none
COc1ccc(S(=O)(=O)NCc2ccco2)c2ccccc12	CYP2C9 act 2
CCOCCCNC(=O)C(NC(=O)CNC(=O)c1ccccc1)c1ccccc1 (stereo not drawn)	none
O=C(Nc1ccc2c(c1)OCCO2)c1cc2sccc2n1Cc1ccc(F)cc1	CYP2C9 inh 77.6, CYP2C19 inhib 59.8 (no result: Mac1 fbg inh, Mac1 fbg enh)
COc1ccc(-c2nnc(SCC(=O)Nc3ccccc3)n2C)cc1	none
CN(C)c1cc(O)c(C(=S)Nc2ccccc2)c(N(C)C)c1	CYP2C19 inhib 79 (no result: Mac1 fbg inh, Mac1 fbg enh)
COc1ccc2nc(SCC(=O)c3ccco3)[nH]c2c1	none (no result: Mac1 fbg inh, Mac1 fbg enh)
O=C(c1cccn2c(=O)c3cc(Br)ccc3nc12)N1CCN(c2ccccn2)CC1	CYP2C9 inh 59
CCN1CCN(C(=O)c2cc(-c3cccnc3)nc3ccc(Br)cc23)CC1	none
COc1ccc(S(=O)(=O)NCCC(C)C)cc1C	CYP2C19 inhib 85
COc1ccc(N2CCN(C(c3nnnn3CCc3ccccc3)C(C)C)CC2)cc1 (stereo not drawn)	none
O=C(c1csc2c1CCCC2)N1CCCCC1	CYP2C19 inhib 52.4
COc1ccc(Cl)cc1NC(=O)CCc1ccccc1	CYP2C9 act 3, CYP2C19 inhib 82.9
CCn1c(=O)cc(SCC(=O)NCc2ccccn2)c2ccccc21	none
COc1ccccc1-c1nnc2n1N=C(C(C)(C)C)CS2	CYP2C19 inhib 79
O=C(CSc1ccc2c(c1)OCCO2)NC(=O)NC1CCCC1	CYP2C9 inh 71.8, CYP2C19 inhib 94.5
CSc1nccc(-c2nn(-c3ccc(C)cc3)ccc2=O)n1	none
COc1ccc(CNC(=O)Cn2nc(C(F)(F)F)c3c2CCC3)cc1	CYP2C9 act 3 (no result: Mac1 fbg inh)
O=S1(=O)c2cccc3cccc(c23)N1Cc1nnc(-c2ccccc2Br)o1	CYP2C19 inhib 93
O=C(Nc1nc(-c2ccccc2)cs1)c1cccc([N+](=O)[O-])c1	none
COc1ccc(OC)c(S(=O)(=O)N2CCCCC2C(=O)O)c1 (stereo not drawn)	none
Cc1cccc(OCc2nnc3n2CCCCC3)c1	none
O=C(Nc1nc2ccc3ccccc3c2s1)c1ccc(N2CCCCC2)c([N+](=O)[O-])c1	none (no result: CYP2C9 inh, CYP2C9 act, CYP2C19 inhib, CYP2C19 activ)
O=C(Nc1ccncc1)C1CCCN(S(=O)(=O)c2cccc3cccnc23)C1 (stereo not drawn)	CYP2C9 inh 94, CYP2C19 inhib 99
Cn1c(=O)[nH]c(=O)c2c1nc(N1CCN(Cc3ccccc3)CC1)n2CCCc1ccccc1	CYP2C19 inhib 88
COc1cc(C(=O)Nc2cccc(-c3nncn3C)c2)cc(OC)c1OC	none
COc1ccc(-c2nnc(SCC(=O)c3cc(C)n(Cc4cccs4)c3C)o2)cc1	CYP2C9 inh 78, CYP2C19 inhib 80
Cc1ccccc1NS(=O)(=O)c1ccc(C)c(C(N)=O)c1	CYP2C19 inhib 90

Screens as filed in PubChem BioAssay.
